This passage reports growth results from PubChem BioAssay (NCI).

Where “and” joins values, the source holds several entries; their conditions need not be identical. Identical values can stand only once. The panel holds about 83,000 compounds, 20% with a hit somewhere; the sample as a whole holds those more often.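 Values shown are percent growth following 48 h exposure of cells in 96-well plates to a single concentration of compound; below 10 was considered active.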 Values without a mark were called inactive. Calls of active or inactive are those of the source.

This experiment concerns MDA-MB-435 melanoma. Kind of experiment: NCI-60 one-dose screen, 48 h (100 = growth as untreated, 0 = no growth, -100 = all killed). The settings on record: 10 µM unless noted.
Regarding `NC1=CC(=O)c2cccnc2C1=O`, the growth is -95.5% (active). With `Cn1c(=O)c2c(nc(Nc3cc(=O)[nH]c(=O)[nH]3)n2Cc2ccccc2)n(C)c1=O` the figure was -73% (active); with `O=C(c1ccc(Nc2nccc(NCCCNc3ccnc4cc(Cl)ccc34)n2)cc1)N1CCCCC1`, 34.1%; with `COc1c(NC=O)c2c(c([N+](=O)[O-])c1OC)C(=O)OC2`, 115% and 101%. Consider `COc1ccc(Cl)cc1Nc1nc(C(F)(F)F)ccc1C(=O)N/N=C/c1ccc(N(C)C)cc1`, for which the growth is 121%. For the compound `CC/C=C\C/C=C\C[C@H](O)C/C=C1/C(=O)C=C[C@@H]1C/C=C\CCCC(=O)OC`, the growth is -16.4% (active). Under `Cc1[nH]c(C(=O)Nc2nc3ccc(NC(=O)CCN)cc3s2)c(Cl)c1Cl` stands 91.3%; under `COc1cc(Cl)cc(-c2nn(C(=O)NS(=O)(=O)c3ccc(Cl)cc3)cc2-c2ccncc2)c1`, 87.5%. Take `C[C@@H]1O[C@@H](O[C@H]2[C@@H](OC(=O)[C@]34CCC(C)(C)C[C@H]3C3=CC[C@@H]5[C@@]6(C)C[C@H](O)[C@H](O[C@@H]7O[C@H](CO)[C@@H](O)[C@H](O)[C@H]7O)[C@@](C)(CO)[C@@H]6CC[C@@]5(C)[C@]3(C)C[C@H]4O)OC[C@@H](O)[C@@H]2O)[C@H](O)[C@H](O[C@@H]2OC[C@@H](O)[C@H](O[C@@H]3OC[C@](O)(CO)[C@H]3O[C@@H]3OC[C@@H](O)[C@H](O)[C@H]3O)[C@H]2O)[C@H]1O[C@@H]1OC[C@](O)(CO)[C@H]1O`: the growth is 52.1%.
